Compound activity deposited in PubChem by several laboratories.
hcDAF12 agonist: activates DAF-12 receptor from parasite H. contortus | HEK293 hcDAF-12 lit1-tk-luc reporter, luminescence; 0% DMSO, 100% Δ7-dafachronic acid | activation, % at 6.8 µM | 1.4% of 370,000 active;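 active = activation above the mean of all tested compounds plus 3 SD, cut at about 5.5% in these data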;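 note: 100% = response to 3 µM Δ7-dafachronic acid high control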
hgDAF12 agonist: hgDAF-12 agonism, primary luciferase screen; HEK293 GAL4-hgDAF12 UAS-luciferase reporter, agonist luminescence; normalized to butyrate control; activation, % at 6.8 µM; 1.8% of 370,000 active; AID 687014;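 active = activation above a cutoff set at the mean of all screened compounds plus 3 SD, cut at about 10% in these data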;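 note: 0% = DMSO wells and 100% = sodium butyrate wells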
DAX1 inh-1: inhibitors of human orphan nuclear receptor DAX1 (NR0B1); P51843; HEK293 Gal4-DAX1 luciferase reporter, luminescence; 0.99% of 340,000 active; inhibition, % at 6.75 µM;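 active = inhibition above the mean over all tested compounds plus 3 SD, cut at about 4.2% in these data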;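 note: 0% = DAX1-transfected cells with DMSO and 100% = empty-vector control cells with DMSO; inhibition shows as a rise in luminescence from relieved DAX1 repression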
Target sequence (P51843 207-470 limits assumed): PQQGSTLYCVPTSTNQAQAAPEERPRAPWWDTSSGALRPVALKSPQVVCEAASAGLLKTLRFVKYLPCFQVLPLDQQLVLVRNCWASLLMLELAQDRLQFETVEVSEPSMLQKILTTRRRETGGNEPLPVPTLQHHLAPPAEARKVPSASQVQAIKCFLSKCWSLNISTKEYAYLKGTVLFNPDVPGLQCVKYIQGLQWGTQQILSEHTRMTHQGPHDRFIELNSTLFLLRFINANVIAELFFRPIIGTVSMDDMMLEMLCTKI
ssDAF12 agonist: activators of S. stercoralis DAF-12 nuclear receptor; HEK293 ssDAF-12/GRIP1 lit1-tk-luc reporter, luminescence; % of 3 µM dafachronic acid response; activation, % at 6.8 µM; 1% of 370,000 active; AID 652126;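 active = activation above the mean over all tested compounds plus 3 SD, cut at about 0.9% in these data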;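 note: 0% = DMSO-only wells and 100% = 3 µM delta7-dafachronic acid wells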
DAX1 inh-2: DAX1 (NR0B1) inhibition, primary screen; HEK293T StAR-luciferase reporter, SF-1/DAX-1 repression relief; inhibition, % at 6.8 µM; 1.1% of 370,000 active; AID 652010;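 active = inhibition above the mean over all tested compounds plus 3 SD, cut at about 3.6% in these data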;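 note: 0% = DAX-1 cells with DMSO and 100% = cells lacking DAX-1 with DMSO; higher inhibition means more luminescence from relief of DAX-1 repression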
PolyA inhibitor: inhibitors of polyadenylation in S. cerevisiae | S. cerevisiae SKY197-pL101 polyadenylation reporter, beta-gal luminescence; efflux-impaired pdr1/pdr3 knockout yeast; score 100 = 6 SD above DMSO | activity score, % at 12 µM | 0.02% of 300,000 active | AID 1875;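 active = lowest replicate activity score at least 50, where 100 means six control SD above control mean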;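 note: yeast exposed to compound for 9 h at 30 °C; higher score means more reporter readthrough which indicates perturbed polyadenylation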
DAX1 inh confirm: NR0B1 (human) inhibition, confirmation | 87% of 2,400 active | HEK293T StAR-promoter luciferase reporter, SF-1/DAX-1 repression | shares compounds with DAX1 inh-2 | inhibition, % at 6.8 µM;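 active = inhibition above the average of every tested compound plus 3 SD, cut at about 3.8% in these data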;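 note: 0% = DAX-1 cells with DMSO and 100% = no DAX-1 control cells with DMSO; active compounds raise luminescence by relieving repression of the StAR reporter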
SF1 mutant ctr: nonselective inhibitor or artifact in SF-1 mutant DAX1 counter-screen | shares compounds with DAX1 inh-2 | HEK293 StAR-luciferase, SF-1 AF2 mutant, luminescence | inhibition, % at 6.8 µM | 78% of 2,400 active;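 active = inhibition above the mean of all tested compounds plus 3 SD, cut at about 3% in these data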;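 note: 0% = DAX-1 transfected cells with DMSO and 100% = cells without DAX-1 with DMSO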
LXRb hcDAF ctr: counter-screen for hcDAF-12 agonists: agonists of human LXR-beta; AID 743027; activation, % at 6.8 µM; shares compounds with hcDAF12 agonist; 3,400 tested, under 10 active; HEK293 Gal4-LXR tk-luc reporter, luminescence, 24 h; normalized: DMSO 0%, positive control 100%;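 active = mean percent activation of the reporter above a cutoff set as the average over tested compounds plus their standard deviation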
Target sequence (P55055 whole entry, looked up, the tested form may be a part): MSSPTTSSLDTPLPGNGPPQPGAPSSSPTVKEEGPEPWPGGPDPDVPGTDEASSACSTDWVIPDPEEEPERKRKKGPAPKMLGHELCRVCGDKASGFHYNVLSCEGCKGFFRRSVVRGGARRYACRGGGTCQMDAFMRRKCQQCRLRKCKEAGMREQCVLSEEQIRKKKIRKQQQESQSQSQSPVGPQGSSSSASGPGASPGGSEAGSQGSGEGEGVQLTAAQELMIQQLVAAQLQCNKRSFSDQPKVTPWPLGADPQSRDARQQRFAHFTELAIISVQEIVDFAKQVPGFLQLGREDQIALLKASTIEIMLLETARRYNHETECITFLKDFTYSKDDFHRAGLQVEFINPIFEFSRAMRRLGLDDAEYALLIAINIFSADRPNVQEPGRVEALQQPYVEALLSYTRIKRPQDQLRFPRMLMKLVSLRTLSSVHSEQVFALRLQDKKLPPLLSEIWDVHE
hcDAF12 conf: hcDAF-12 agonism, confirmation assay; shares compounds with hcDAF12 agonist; 61% of 3,400 active; HEK293 hcDAF-12 lit1-tk-luc reporter, luminescence; % of Δ7-dafachronic acid response; activation, % at 6.8 µM;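 active = mean activation across triplicate tests above the threshold derived from the earlier primary screen, cut at about 5.5% in these data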;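 note: 0% = DMSO only wells and 100% = 3 µM Δ7-dafachronic acid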
hgDAF12 ag: confirmation of H. glycines DAF-12 agonists. shares compounds with hgDAF12 agonist. HEK293 GAL4-hgDAF12 luciferase reporter, agonist mode; percent of butyrate response. activation, % at 6.8 µM. 80% of 3,300 active. AID 743050;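 active = mean activation over triplicate wells above the hit cutoff derived from the earlier primary screen, cut at about 11% in these data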;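 note: 0% = DMSO low control and 100% = 2 mM sodium butyrate high control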
LXR ag 2: LXR-beta agonism as DAF-12 counter-screen; shares compounds with hgDAF12 agonist; HEK293 Gal4-LXR luciferase reporter, 24 h; 3,300 tested, under 10 active; AID 743051; activation, % at 6.8 µM;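 active = mean activation of the triplicate above a set limit carried over from the primary screen, none filed active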
The depositor's hits bear a star; / = no result shown. Hits are enriched below; roughly 4.1% of the tested compounds scored in any of these assays.

SMILES | hcDAF12 agonist | hgDAF12 agonist | DAX1 inh-1 | ssDAF12 agonist | DAX1 inh-2 | PolyA inhibitor | DAX1 inh confirm | SF1 mutant ctr | LXRb hcDAF ctr | hcDAF12 conf | hgDAF12 ag | LXR ag 2
CC(=O)Nc1ccc(C=NNc2ccc(S(=O)(=O)Nc3ccccc3C(=O)O)cc2[N+](=O)[O-])cc1 | 0 | -1 | 1 | -1 | 0 | / | / | / | / | / | / | /
Cc1ccc(O)c(C(C)c2c[nH]c3ccccc23)c1 (centres undefined) | 4 | -1 | / | 0 | 0 | / | / | / | / | / | / | /
O=C(CSc1ccccc1)Nc1ccc2c(c1)OCCO2 | 6 | 15* | 3 | 1.0* | 11* | -3 | 14* | 7.5* | / | / | 15* | 1
COC(=O)[C@]12C[C@H](CC(=O)NCCC(C)C)C(=O)N(CCC3=CCCCC3)C1=C[C@H](C1CCCC1)O[C@@H]2C | 3 | 2 | / | -1 | -1 | / | / | / | / | / | / | /
COCCNC(=O)/C(C#N)=C/c1ccc(OCc2ccccc2)cc1 | 0 | 2 | -1 | -1 | 0 | -27 | / | / | / | / | / | /
CC(=O)c1ccc(Nc2ccc(-c3ccccc3F)nn2)cc1 | 5 | 18* | 1 | 1 | 4.7* | -7 | 14* | 6.8* | / | / | 19* | 1
C[C@H]1COc2cc(Br)ccc2S(=O)(=O)N1Cc1cn(Cc2ccc(Br)cc2)nn1 | 3 | 1 | / | -2 | -1 | / | / | / | / | / | / | /
Nc1c2c(nc3sc4c(c13)CCCCC4)CCCCC2 | 5.8* | 16* | 1 | 1 | 5.0* | 1 | 8.7* | 3.5* | / | / | 16* | 1
Cc1ccc(-c2nc3ccc(Br)cn3c2Cc2ccccc2)cc1 | 3 | 14* | / | 1 | 5.4* | / | 8.2* | 3 | / | / | 16* | 1
COc1ccc2nc(NC(=O)Nc3ccccc3)sc2c1 | 8.1* | 22* | 0 | 1 | 11* | 0 | 14* | 8.8* | 2 | 5 | 23* | 1
Cc1ccc2nc(/C=C/c3cccc(F)c3)ccc2c1 | 8.3* | 21* | 2 | 2.8* | 5.1* | -23 | 10* | 5.1* | 2 | 8.7* | 20* | 1
Brc1ccc2nc(-c3c[nH]c4ccccc34)cn2c1 | 11* | 22* | 6.2* | 0 | 8.8* | -27 | 18* | 8.5* | 2 | 9.6* | 21* | 1
Cc1cc(C)nc(NC(=S)N2CCN(c3ncc(C(F)(F)F)cc3Cl)CC2)c1 | -3 | -1 | / | -2 | / | / | / | / | / | / | / | /
ON=C(CCc1ccccc1)c1ccccc1 | 7.0* | 15* | / | 0 | 5.1* | / | 12* | 6.7* | 1 | 5.8* | 16* | 1
CC(C)CNc1cccc2c1S(=O)(=O)N[C@@H](C)CO2 | -1 | -1 | / | -1 | 1 | / | / | / | / | / | / | /
O=C(C(=O)N1CCN(S(=O)(=O)c2cccc(C(F)(F)F)c2)CC1)c1cccc(C(F)(F)F)c1 | 0 | -1 | / | -1 | -1 | / | / | / | / | / | / | /
Cc1ccc(/C=C2/CCc3c([nH]c4ccccc34)C2=O)cc1 | 10* | 18* | 3 | 1 | 5.3* | 18 | 24* | 9.1* | 2 | 5.8* | 22* | 1
Cc1nc(-c2ccccc2)sc1-c1ccn[nH]1 | 8.8* | 14* | 3 | 0 | 9.2* | -15 | 16* | 10* | 1 | 6 | 17* | 1
COc1cccc(-c2nc3ccccc3s2)c1O | 16* | 25* | 0 | 3.5* | 7.0* | -4 | 18* | 8.4* | 2 | 15* | 21* | 1
COc1ccc(-c2cc(=O)c3cc(OC)ccc3o2)cc1 | 8.1* | 20* | 3 | 0 | 9.0* | 20 | 9.7* | 1 | 2 | 7.2* | 20* | 1
O=C(Nc1ccccc1O)c1ccc(NC(=O)C2CC2)cc1 | 9.8* | 62* | 9.5* | 1 | 42* | -6 | 46* | 22* | 2 | 7.9* | 69* | 1
CNc1nc(N)c([N+](=O)[O-])c(Nc2cccc(Br)c2)n1 | 1 | -1 | / | -1 | / | / | / | / | / | / | / | /
N/C(=N\OCc1ccc([N+](=O)[O-])cc1)c1ccccn1 | / | / | / | / | / | -10 | / | / | / | / | / | /
O=C(Nc1ccccc1)c1ccc(Br)o1 | -1 | 3 | 1 | -1 | 0 | -4 | / | / | / | / | / | /
CCOC(=O)C1=CCN(S(=O)(=O)c2ccc(Cl)cc2)C1c1cccc(Br)c1 (centres undefined) | -2 | -2 | / | -1 | -1 | / | / | / | / | / | / | /
SMILES | hcDAF12 agonist | hgDAF12 agonist | DAX1 inh-1 | ssDAF12 agonist | DAX1 inh-2 | PolyA inhibitor | DAX1 inh confirm | SF1 mutant ctr | LXRb hcDAF ctr | hcDAF12 conf | hgDAF12 ag | LXR ag 2
COC(=O)[C@]12C[C@H](CC(=O)N3CCN(C(=O)c4ccco4)CC3)C(=O)N(CCc3ccc(OC)c(OC)c3)C1=C[C@H](C(C)(C)C)O[C@@H]2C | -4 | -4 | / | -1 | 0 | / | / | / | / | / | / | /
COc1ccc(Cl)cc1Nc1cc(C)nc2nc(C)nn12 | -2 | -2 | 1 | -1 | 0 | 4 | / | / | / | / | / | /
COC(=O)C1=C(C)N(C)C(=NCC2CC2)NC1c1ccccc1 (centres undefined) | 1 | 1 | / | -1 | -2 | / | / | / | / | / | / | /
N/C(=N\OC(=O)COc1ccc(Cl)cc1Cl)c1ccccn1 | 6.4* | 16* | -1 | 0 | 5.3* | 2 | 19* | 7.2* | / | / | 15* | 1
Cc1ccc(C)c(NC(=O)C(OC(=O)c2cnc(C)cn2)c2ccccc2)c1 (centres undefined) | 1 | 1 | -1 | 0 | 2 | 4 | / | / | / | / | / | /
CCCC(=O)Nc1nc(-c2ccc3c(c2)OCCO3)cs1 | 4 | 14* | 3 | -1 | 5.6* | / | 6.5* | 4.8* | / | / | 11* | 1
N#C/C(=N\Nc1ccc(Cl)cc1)C(=N)N1CCCCC1 | 7.8* | 15* | 2 | 1.0* | 5.9* | -11 | 15* | 11* | 2 | 6.6* | 19* | 1
